Screening data as filed in PubChem.
AmpC inh detg – inhibitors of E. coli AmpC beta-lactamase with detergent. actives 0.041% (n = 370,000). AmpC hydrolysis of nitrocefin, absorbance 480 nm, 0.01% Triton. Potency, µM (doses to about 114 µM), inactives show at the highest dose activity change, negative = inhibition, usual class: inhibitors;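 also: potency is read from the fitted curve at half-maximal effect; 0% = no-compound wells and -100% = no-enzyme wells; nearly all actives have a fitted effect of over 25% in size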
Target sequence (P00811 whole entry, looked up): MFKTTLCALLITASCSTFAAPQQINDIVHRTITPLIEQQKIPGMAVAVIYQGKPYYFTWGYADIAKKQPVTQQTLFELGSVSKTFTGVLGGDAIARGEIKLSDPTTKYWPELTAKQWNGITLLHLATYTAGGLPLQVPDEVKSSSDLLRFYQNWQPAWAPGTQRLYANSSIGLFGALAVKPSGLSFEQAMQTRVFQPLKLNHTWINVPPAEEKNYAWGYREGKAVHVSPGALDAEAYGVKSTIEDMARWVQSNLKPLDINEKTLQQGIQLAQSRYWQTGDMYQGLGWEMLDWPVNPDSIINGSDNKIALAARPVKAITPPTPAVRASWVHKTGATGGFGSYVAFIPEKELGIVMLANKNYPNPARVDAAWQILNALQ
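AmpC (5.3 nM in the dispensed reagent) in 20 mM phosphate pH 7.0 with 0.01% (detergent screen) or 0.0001% Triton X-100 was preincubated with compounds for 15 min at room temperature. Nitrocefin was then added from an 800 uM solution, and hydrolysis was followed at 480 nm.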
AmpC inh no detg – inhibitors of E. coli AmpC beta-lactamase without detergent; P00811; Potency, µM (top dose mostly 57.1 µM), inactives show at the top dose activity change, negative = inhibition, hits mostly inhibitors; AmpC nitrocefin hydrolysis, absorbance 480 nm, 0.0001% Triton; actives 0.52% (n = 330,000); AID 485341;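 also: potency is read from the fitted curve at half-maximal effect; plate controls were no compound for no effect and no enzyme for full effect; nearly all actives have a fitted effect of over 20% in size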
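20 mM phosphate pH 7.0 + 0.01% (detergent screen) or 0.0001% Triton X-100; 5.3 nM AmpC reagent; cpd preinc 15 min RT; nitrocefin (800 uM stock) to start; A480 q20 s × 4 min; Activity was normalised to no-enzyme and no-compound control wells.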
AMA1 RON2 block – inhibitors of Plasmodium falciparum AMA1-RON2 interaction. actives 0.2% (n = 360,000). AlphaScreen AMA1-biotinylated RON2 peptide binding. Potency, µM (top dose mostly 58.2 µM), for inactives: top-dose activity change, negative = inhibition, actives largely listed as inhibitors;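 also: potency is read from the fitted curve at half-maximal effect; 0% = vehicle wells and -100% = peptide control; nearly all actives have a fitted effect of over 45% in size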
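AMA1 (3D7) with his tag at 25 nM final met compounds first, then biotinylated RON2 peptide at 25 nM; detection used donor plus acceptor beads, 10 µg/mL apiece, read by AlphaScreen after 30 min at room temperature.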
Cycloheximide cs – affects cycloheximide protein synthesis inhibition readout, counter-screen; cell reporter, cycloheximide protein synthesis inhibition counterscreen; max response, %; actives 12% (n = 300,000); AID 2314; in the data active = max response mostly above about 13%, no sharp cut-off; inactive = mostly below about 14%; also: read at 38.3 µM for the half of the compounds with a filed dose; 0% is about no effect
Shiga inhibitor – Shiga toxin inhibition | actives 9.2% (n = 290,000) | inhibition, % at 38.7 µM | Vero cells, Shiga toxin protein synthesis inhibition reporter | AID 2315; in the data active = inhibition mostly above about 28%, no sharp cut-off; inactive = mostly below about 43%; also: 0% is about no effect
SARS PLpro yeast – SARS-CoV PLP inhibition in yeast; S. cerevisiae expressing SARS-CoV PLpro, growth rescue; Potency, µM (top dose mostly 32.9 µM), inactives show at the highest dose activity, positive = growth rescue, actives largely listed as activators; actives 0.19% (n = 330,000); AID 485353; calls by dose curve; also: potency is read from the fitted curve at half-maximal effect; 0% is about no effect; nearly all actives have a fitted effect of over 55% in size
Active calls of the source: *; ? = inconclusive; · = no result given; [ ] = another dose, or the depositor's remark. The sample as a whole holds a higher share of hits than the screen did. Unless noted, calls follow the shape of the dose curve; as a rule, active = well fitted curve in the direction sought with a large enough effect; inconclusive = small, poorly fitted or top-dose-only effect, or another doubt; inactive = no such curve, though single readings can be large; an effect the other way counts as inactive or inconclusive.

SMILES	AmpC inh detg	AmpC inh no detg	AMA1 RON2 block	Cycloheximide cs	Shiga inhibitor	SARS PLpro yeast
COc1cccc2c1OCC(C(=O)Nc1nccs1)=C2	1%	-20%	75%	41*	108*	-1%
CC(C)c1ccc(/C=C2\SC(=O)N(CC(=O)NCCCn3ccnc3)C2=O)cc1	3%	132%	23%	39*	69*	-4%
O=C(NCc1ccco1)c1ccccc1-c1nc(-c2ccc(F)cc2)no1	3%	4%	5%	12	20	0%
Cc1ccc(OCC(=O)N/N=C\c2cccn2C)c([N+](=O)[O-])c1	0%	-5%	-6%	32*	42*	-1%
O=C(Nc1nc(-c2ccc(F)cc2)cs1)C1CCCO1 (centres undefined)	2%	-12%	7%	42*	104*	-22%
Nc1c(NCCN2CCCCC2)c2ccccc2oc1=O	0%	-7%	58%	6	7	1%
CCN(CC)c1cc(-c2ccccc2)ncn1	-4%	-20%	-26%	9	-1	5%
COc1ccc(OC)c(C(=O)CCCC(=O)c2cc(OC)ccc2OC)c1	-2%	14%	0%	1	2	-3%
Nc1c(C(=O)NCC2CCCO2)sc(=S)n1-c1ccccc1 (centres undefined)	-12%	-2%	44%	-2	-9	14%
Cc1nc(Cl)sc1C(=O)Nc1ccc(C(F)(F)F)cc1	0%	-3%	1%	20*	·	-3%
Cc1ccc(C2=Nc3ccccc3NC(C)(c3ccc(C)o3)C2)o1 (centres undefined)	0%	-15%	-1%	60*	82*	-3%
CC(C)(C)c1ccc(OCC(=O)O/N=C(\N)c2ccncc2)cc1	·	·	11%	·	·	·
Cc1ccc(-c2nn(Cc3ccccc3)cc2C(=O)N2CCN(c3ccccn3)CC2)cc1	2%	73%	0%	·	·	-4%
CCn1c(SCC(=O)O)nnc1-c1ccccc1OC	-9%	-28%	5%	49*	103*	-1%
Cc1ccc(C(C(=O)NC2CCCC2)N(C(=O)CNC(=O)c2cccs2)c2cccnc2)o1 (centres undefined)	1%	-18%	-1%	-1	11	-21%
c1ccc(OCc2nc3ccccc3s2)cc1	1%	-13%	3%	61*	68*	0%
CC(C)c1ccc(O)c(C(=O)c2cnn(-c3ccccc3)c2)c1	·	·	-16%	·	·	·
Cc1ccc(NC(=O)CNC(=O)c2cccs2)cc1S(=O)(=O)Nc1ccc(Cl)cc1	-14%	-52%	-2%	5	4	22%
CCOC(=O)N1CCN(S(=O)(=O)c2ccc(C(=O)N(CCCN(C)C)c3nc4ccc(OC)cc4s3)cc2)CC1	0%	183%	-8%	-6	-7	3%
N#CCCN1CCN(S(=O)(=O)c2ccc(S(=O)(=O)N3CCOCC3)cc2)CC1	?	-9%	7%	-3	6	19%
Cc1cccc(N2CCN(C3=NC(=O)C(=C4CCCCC4)S3)CC2)c1	?	-9%	9%	2	40	0%
Cc1nc2c(=O)[nH]c(=S)[nH]c2[nH]c1=O	·	·	28µM*	·	·	·
O=C(Nc1ccc2c(c1)OCO2)c1c(F)c(F)c(F)c(F)c1F	?	-21%	0%	10	6	-3%
CC(OC(=O)CCc1nc2ccccc2c(=O)[nH]1)C(=O)c1ccc(C(C)(C)C)cc1 (centres undefined)	6%	34%	-2%	22*	60*	6%
CC1CCC(NC(=O)CC(NC(N)=O)c2ccccc2Cl)CC1 (centres undefined)	-10%	4%	12%	31*	57	12%
SMILES	AmpC inh detg	AmpC inh no detg	AMA1 RON2 block	Cycloheximide cs	Shiga inhibitor	SARS PLpro yeast
C=CCOc1cccc(C(=O)N(C)C2CCCN(Cc3ccccc3F)C2)c1 (centres undefined)	·	·	-3%	·	·	·
C=CCOc1ccc(/C=C(\C#N)C(=O)Nc2ccccn2)cc1OC	3%	-9%	1%	-7	-11	-2%
CC(Sc1ncccn1)C(=O)Nc1ccc2c(c1)OCO2 (centres undefined)	·	58%	-7%[11.6 µM]	·	·	2%
N/C(=N\NC(=O)Nc1ccccc1)c1ccccn1	5%	-14%	-12%	45*	57*	-2%
COc1ccc(N(CC(=O)NCc2ccccc2)S(=O)(=O)c2c(C)nn(C)c2C)cc1	?	8.9µM*	-1%	-4	30	0%
C=C(C)CNC(=O)c1ccc2nc(Cc3ccc(OC)cc3)oc2c1	?	9%	1%	39*	39*	0%
CCC1CCCCN1CCCNC(=O)C1CCN(S(=O)(=O)N2CCC3(CC2)OCCO3)CC1 (centres undefined)	?	-3%	-6%	-2	-5	-3%
Cc1ccc(C)c(C(=O)COC(=O)c2cc(S(=O)(=O)N3CCOCC3)ccc2F)c1	·	·	1%	·	·	·
O=C(CC1C(=O)NCCN1CC1CCCCC1)NCc1ccc(F)cc1 (centres undefined)	1%	46%	-19%	-3	-2	1%
CC(C)c1ccc(NC(=O)CCCN2C(=O)NC(C)(C)C2=O)cc1	0%	8%	22%	·	·	4%
CCCCC(=O)Nc1nnc(SCC(=O)Nc2ccc(OC)cc2)s1	-7%	-6%	-3%	41*	93*	-6%
O=C(CCCc1c[nH]c2ccccc12)Nc1ccc2ccccc2c1	-8%	-47%	-26%	38*	68*	-9%
COCCn1c(-c2ccc(OC)cc2)nc2ccccc21	2%	-12%	3%	16*	-1	-12%
COc1ccc(CSc2nnnn2-c2ccc(C(N)=O)cc2)cc1[N+](=O)[O-]	0%	-18%	0%	-2	23	-1%
CCCCN(C)C(=O)c1cc2cc3ccc(OC)cc3nc2o1	-1%	-1%	4%	29*	79*	-1%
Cc1ccccc1NC(=O)c1ccc(NC(=O)c2ccco2)cc1	-3%	-29%	-5%	27*	39	-14%
COc1ccc2c(c1OC)C(=O)N(c1ccccn1)C2	?	-5%	4%	52*	139*	-9%
CCOc1ccc(CNC(=O)c2ccco2)cc1	2%	-13%	-9%	20*	40	-3%
CCCCC(=O)N/N=C/c1ccc(-c2ccc([N+](=O)[O-])cc2)o1	3%	-15%	-22%	14	25*	-2%
N[C@H](CSCc1ccccc1)C(=O)Nc1ccc([N+](=O)[O-])cc1	6%	-8%	11%	6	-4	-3%
CCN1CCN(C(=O)C2CC(c3ccc(F)cc3)=NO2)CC1 (centres undefined)	?	-13%	9%	7	13	0%
COc1ccc(-c2cc(C(=O)N3CCOCC3)c3cc(C)ccc3n2)cc1	-11%	88%	0%	9	44	-5%
